Reference: the supplement of paper PMC13380429
A number with no mark means an inactive call.

Test system: Vero E6 infected with SARS-CoV-2
Experiment: inhibition of SARS-CoV-2 cytopathic effect; higher = more antiviral protection, active = above 15
Conditions: 48 h

Row | SMILES | inhibition of SARS-CoV-2 cytopathic effect (1 nM) [%] | inhibition of SARS-CoV-2 cytopathic effect (8.33 nM) [%] | inhibition of SARS-CoV-2 cytopathic effect (100 nM) [%] | inhibition of SARS-CoV-2 cytopathic effect (833.33 nM) [%] | inhibition of SARS-CoV-2 cytopathic effect (10000 nM)
1 | Cc1[nH]c2ccc(O)cc2c1CCN [2-methyl-5-hydroxytryptamine] | -3.47 | -2.58 | -4.33 | -12.8 | -2.37%
2 | CN(C(=O)c1c(O)c2ccccc2n(C)c1=O)c1ccccc1 [roquinimex] | -4.01 | 0.29 | 2.85 | -0.21 | 0%
3 | CC1(C)CC(O)CC(C)(C)N1[O] [tempol] | 9.35 | 1.45 | -0.66 | 1.43 | 1.53%
4 | C=CC[C@]1(O)CC[C@H]2[C@@H]3CCC4=CC(=O)CCC4=C3C=C[C@@]21C [altrenogest] | -0.68 | -1.12 | -0.94 | 0.13 | 4.81%
5 | O=C(NCc1ccncc1)C12CC3CC(C1)CC(c1ccc(Cl)cc1)(C3)C2 | 2.05 | -4 | -2.61 | -2.22 | -5.2%
6 | COC(=O)Nc1nc2cc(SC(C)C)ccc2[nH]1 [methiazole] | 0.45 | 0.55 | 2.08 | 2.73 | -1.24%
7 | CNCc1ccc(C)c(NC(=O)c2ccc(Nc3nc(-c4ccccc4)c4ccccc4n3)cc2)c1 | -4.56 | -2.52 | -1.92 | -1.96 | 61.3% (active)
8 | CN1CCN(CC/C=C2/c3ccccc3Sc3ccc(S(=O)(=O)N(C)C)cc32)CC1 [thiothixene] | -3.86 | -3.67 | -4.39 | -3.71 | 14%
9 | CCC(C)SSc1ncc[nH]1 (stereo not given) | -1.26 | -14.1 | 1.61 | 2.44 | -1.36%
10 | CCOC(=O)c1ccc(N2NC(=O)/C(=C/c3ccc([N+](=O)[O-])o3)C2=O)cc1 | 1.63 | -1.91 | -0.91 | -2.48 | -6.2%
11 | CCCC(=O)O[C@]1(C(=O)CO)CC[C@H]2[C@@H]3CCC4=CC(=O)CC[C@]4(C)[C@H]3[C@@H](O)C[C@@]21C [hydrocortisone-butyrate] | -1.77 | 1.01 | 3.36 | 5.42 | 0.11%
12 | CCN1CCC[C@H]1CNC(=O)c1c(O)c(Cl)cc(Cl)c1OC [raclopride] | -5.41 | -4.22 | -1.29 | -2.68 | -0.07%
13 | CCc1nn(CCCN2CCN(c3cccc(Cl)c3)CC2)c(=O)n1CCOc1ccccc1 [nefazodone] | -0.85 | 0.31 | -12.7 | 0.6 | -2.21%
14 | N#CC(c1ccccc1)(c1ccccc1)c1ccccc1Cl | 2.09 | 1.23 | 3.05 | 3.49 | 3.88%
15 | CN(C)CCOC(C)(c1ccccc1)c1ccccn1 (stereo not given) [doxylamine] | -1.38 | -0.13 | -1.73 | 1.53 | 1.43%
16 | CC(=O)OCC(=O)[C@@]12OC(C)(C)O[C@@H]1C[C@H]1[C@@H]3C[C@H](F)C4=CC(=O)C=C[C@]4(C)[C@@]3(F)[C@@H](O)C[C@@]12C [fluocinonide] | 0.75 | -0.105 | 0.48 | 0.035 | -1.54%
17 | COc1ccc(-c2cc(C(F)F)nn2-c2ccc(S(N)(=O)=O)cc2)cc1F [deracoxib] | 2.3 | -0.35 | 3.5 | 2.29 | 2.18%
18 | CN(C)CCOc1ccc(/C(=C(/CCCl)c2ccccc2)c2ccccc2)cc1 [toremifene] | 1.37 | 1.85 | 1.34 | 2.22 | 23.7% (active)
19 | CCOC(=O)C1=C(COCCN)NC(C)=C(C(=O)OC)C1c1ccccc1Cl (stereo not given) [amlodipine] | 0.58 | -0.7 | 1.37 | -2.2 | 1.18%
20 | NC(=O)CCCCC1CCSS1 (stereo not given) [lipoamide] | 1.2 | 1.81 | -0.52 | -3.3 | 3.78%

Row | SMILES | inhibition of SARS-CoV-2 cytopathic effect (1 nM) [%] | inhibition of SARS-CoV-2 cytopathic effect (8.33 nM) [%] | inhibition of SARS-CoV-2 cytopathic effect (100 nM) [%] | inhibition of SARS-CoV-2 cytopathic effect (833.33 nM) [%] | inhibition of SARS-CoV-2 cytopathic effect (10000 nM)
21 | CCCCN1CCCCC1C(=O)Nc1c(C)cccc1C (stereo not given) [bupivacaine] | 2.92 | -0.56 | -2.62 | 1.82 | 0.61%
22 | CCC(=O)O[C@]1(C(=O)CCl)[C@@H](C)C[C@H]2[C@@H]3CCC4=CC(=O)C=C[C@]4(C)[C@@]3(F)[C@@H](O)C[C@@]21C [clobetasol-propionate] | 1.28 | 1.27 | 0.69 | 0.48 | 3.52%
23 | CCCCCC(O)CCCC(=O)O (stereo not given) | -2.76 | -6.54 | -3.55 | -1.75 | -6.15%
24 | CC[C@@]1(O)C(=O)OCc2c1cc1n(c2=O)Cc2c-1nc1cc(F)c(C)c3c1c2[C@@H](N)CC3 [exatecan-mesylate] | -2.4 | -0.39 | -7.04 | -15.8 | -20.5%
25 | O[C@H]1[C@H]2[C@H](O)CCCN2C[C@H]1O [swainsonine] | -4.09 | 2.85 | 1.87 | -1.43 | -5.03%
26 | C=C1CC[C@H](O)C/C1=C/C=C1\CCC[C@]2(C)[C@@H]([C@H](C)/C=C/[C@H](C)C(C)C)CC[C@@H]12 [ergocalciferol] | 0.88 | 0.86 | 0.95 | 0.55 | 0.72%
27 | N[C@@H](C(=O)O)c1nn[nH]n1 (racemic) [tetrazol-5-yl-glycine-(RS)] | -2.49 | -1.1 | 0.87 | 1.56 | -1.13%
28 | CCN(Cc1ccncc1)C(=O)C(CO)c1ccccc1 (stereo not given) [tropicamide] | 2.76 | 4.91 | 3.33 | 3.81 | -2.47%
29 | Cc1cccc(Oc2cnc(=O)[nH]c2)c1 [tolimidone] | -0.32 | -2.84 | -2.12 | -13.1 | 0.88%
30 | COc1ccc(Cl)c(Nc2nc3ccccc3nc2NS(=O)(=O)c2cccc(NC(=O)C(C)(C)N)c2)c1 [pilaralisib] | 0.3 | 0.48 | 1.1 | 0.71 | -1.82%
31 | CC(C)(Sc1ccncc1-c1ccc(C#N)c2ccccc12)C(=O)O [verinurad] | -0.56 | 1.54 | 0.77 | -0.34 | 1.75%
32 | COC(=O)Nc1nc2cc(C(=O)c3ccc(F)cc3)ccc2[nH]1 [flubendazole] | -1.07 | 0.53 | 0.32 | 0.07 | -2.34%
33 | CN1C[C@H](C(=O)N[C@]2(C)O[C@@]3(O)[C@@H]4CCCN4C(=O)[C@H](Cc4ccccc4)N3C2=O)C[C@@H]2c3cccc4[nH]cc(c34)C[C@H]21 [dihydroergotamine] | 0.49 | 0.5 | 2.21 | -0.8 | 2.88%
34 | O=[N+]([O-])C(Br)(CO)CO [bronopol] | -0.93 | -3.53 | 0.32 | 0.51 | -1.05%
35 | CCC(=O)NC[C@H](Cc1ccc(OCCc2nc(-c3ccccc3)oc2C)cc1)N/C(C)=C\C(=O)c1ccc(C(F)(F)F)cc1 | -1.03 | 0.69 | 0.66 | 1.86 | 5.34%
36 | CCC(=O)O[C@@](Cc1ccccc1)(c1ccccc1)[C@@H](C)CN(C)C [levopropoxyphene] | 7.6 | 2.53 | 1.97 | 0.91 | -3.41%
37 | COC(=O)N/N=C/c1c[n+]([O-])c2ccccc2[n+]1[O-] [carbadox] | -0.14 | -0.55 | 0.99 | -11.6 | 0.87%
38 | CCOC(=O)[C@H](CCc1ccccc1)N[C@@H](C)C(=O)N1Cc2ccccc2C[C@H]1C(=O)O [quinapril] | 1.54 | 1.58 | 0.68 | 2.09 | 4.29%
39 | C[C@@]12CCc3occc3[C@H]1CC[C@@]13C[C@@H](CC[C@H]12)[C@@](O)(CO)C3 [cafestol] | -4.07 | -1.86 | 2 | 2.62 | 1.59%
